# PubChem BioAssay AID2546 (National Center for Advancing Translational Sciences (NCATS), 2010)
# Where “and” joins values, the source holds several entries; their conditions need not be identical. Equal values may be shown once. Screen size: about 310,000 compounds; about 11,000 (3.5%) were called active. Entries that show only a call come without a potency. About 8% were inconclusive and are not listed. The sample holds actives, similar compounds and a random draw of the others, so the mix is not that of the screen. Calls follow the shape of the dose curve; as a rule, active = well fitted inhibition curve with a large enough effect; inconclusive = small, poorly fitted or top-dose-only effect, or effect the other way; inactive = flat fitted curve, though single readings scatter.
# Assay: VP16 counterscreen qHTS for inhibitors of ROR gamma transcriptional activity;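 also: Gal4-VP16 expression switched on by copper sulfate through the metallothionein promoter; nearly all actives have a fitted effect of over 50% in size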
# Details: Drosophila S2 Gal4-VP16 UAS-luciferase, luminescence, 20 h; series mostly up to 53.6 µM
# Potency is read from the fitted curve at half-maximal effect.
row,SMILES,Potency
1,CC(C)=N/N=C1/NC(=O)C(Cc2ccccc2)S1 (centres undefined),2.82 µM (active)
2,O=C(Cn1c(NCCO)nc2ccccc21)c1ccc(Cl)cc1Cl,inactive
3,COc1ccc(CNc2nccs2)cc1,inactive
4,COc1cccc2sc(NNC(=O)c3nc4ccccc4s3)nc12,2 µM (active)
5,O=C(N/N=C/c1c[nH]c2ccccc12)c1cc2ccccc2o1,inactive
6,CCOC(=O)c1c(-c2cccc(C)c2)csc1NC(=O)c1c(-c2ccccc2)noc1C,inactive
7,COc1ccc(-c2c(C)cc3oc(=O)cc(-c4ccccc4)c3c2C)cc1OC,inactive
8,O=C(O)C[C@@H]1NC(=O)[C@H](Cc2ccccc2)NC1=O,inactive
9,CC(=O)Nc1ccc(S(=O)(=O)N2N=NC3C2C2CC4C3(CN(C(=O)OC(C)(C)C)S4(=O)=O)O2)cc1 (centres undefined),inactive
10,S=C(NN=C1CCN(Cc2ccccc2)CC1)NC1CCCCC1,inactive
11,O=C(Nc1ccc2cn[nH]c2c1)c1ccc(S(=O)(=O)N2CCOCC2)cc1,inactive
12,CCOC(=O)c1ccc(NC(=O)c2cccnc2)cc1,inactive
13,CCN1CCN(C2CCCCC2NS(=O)(=O)c2ccc(Cl)cc2)CC1 (centres undefined),inactive
14,COc1ccc(NC(=O)/C(Cl)=C(/Cl)S(=O)Cc2ccc(C)cc2)cn1 (centres undefined),inactive
15,O=C(Nc1cn(-c2ccccc2)nc1-c1ccccc1)c1ccccc1,inactive
16,O=C(NNC1=NCCC1)c1cccc(S(=O)(=O)N2CCCCC2)c1,10 µM (active)
17,COc1ccc(S(=O)(=O)N2CCOCC2)cc1C(=O)Nc1nc2ccccc2s1,inactive
18,Fc1ccc(/C=N/Nc2nc(-c3cccnc3)nc3ccccc23)cc1,inactive
19,CN(C)c1ccc(/C=C/C(=O)c2ccc(C(C)(C)C)cc2)cc1[N+](=O)[O-],inactive
20,COc1ccccc1/C=N/N1CCN(Cc2ccccc2Cl)CC1,inactive
21,O=C(Cc1cccs1)Nc1nnc(C2CC2)s1,inactive
22,COc1ccc(C(=O)Cc2cnn(-c3ccccc3)c2)c(O)c1,inactive

row,SMILES,Potency
1,COCCN(C(=O)CCC(=O)Nc1ccccn1)C(C(=O)NCCC(C)C)c1ccc(OC)cc1 (centres undefined),inactive
2,CC(C)CCN(C(=O)c1csnn1)C(C(=O)NC1CCCC1)c1ccccc1 (centres undefined),inactive
3,COc1cccc(-c2cccc(NC(=O)C3CCN(C4CCC4)CC3)c2)c1,inactive
4,COCCNC(=O)c1ccc(Cn2c(SCC(=O)NCC3CCCO3)nc3ccc(Br)cc3c2=O)cc1 (centres undefined),inactive
5,N#CCC(=O)NC1CCC(CC2CCC(NC(=O)CC#N)CC2)CC1 (centres undefined),inactive
6,C=CCNC(=S)NNC(=O)COc1c(Cl)cc(Cl)cc1Cl,1.58 µM (active)
7,O=C(/C=C/c1ccc(F)cc1)NC(=S)NNC(=O)c1cccnc1,10 µM (active)
8,CC(=O)Nc1cccc(NC(=O)CSc2nccn2Cc2ccc(F)cc2)c1,inactive
9,CCCCN=C1N/C(=C\c2ccco2)C(=O)N1c1ccccc1,inactive
10,O=C(CCC1CCCN(C(=O)c2ccc(F)c(F)c2)C1)N1CCN(c2ccccn2)CC1 (centres undefined),inactive
11,COCn1c(C(O)c2ccccc2)cc2ccccc21 (centres undefined),inactive
12,Cc1ccc(NC(=S)Nc2ncccc2C)c(C)c1,7.08 µM (active)
13,CC(C)CC(=O)N1CCN(Cc2cccc(Cl)c2)CC1,inactive
14,COc1cc(/C=N/O)cc(Br)c1OCc1cccc(Cl)c1,11.2 µM (active)
15,O=C(N/N=C/c1cccc2cccnc12)[C@H]1C[C@@H]1c1ccccc1,8.91 µM (active)
16,O=C(COC(=O)c1cccs1)NCc1cccs1,inactive
17,COc1cccc(-c2coc3cc4oc(=O)c(CC(=O)O)c(C)c4cc23)c1,inactive
18,Cc1nonc1NC(=O)c1ccccc1Br,inactive
19,O=C1Nc2ccccc2/C1=C/c1ccnc2ccccc12,inactive
20,CCNC(=O)CCc1nc(-c2ccc(C)cc2)no1,inactive
21,COc1cc(-c2n[nH]c(=S)n2Cc2ccccc2)cc(OC)c1OC,inactive
22,CN(C)S(=O)(=O)c1cccc(C(=O)OCC(=O)N2CCCC2=O)c1,inactive

row,SMILES,Potency
1,COc1ccc(NC(=O)c2cccc3c2C(=O)N(CC2CCCO2)C3)cc1OC (centres undefined),inactive
2,O=C(NCCS(=O)(=O)N1CCN(c2ccccc2F)CC1)c1ccc(Br)o1,inactive
3,COC(=O)C1CCN(C(=O)c2ccc3oc(Cc4ccc(Cl)cc4)nc3c2)CC1,inactive
4,C[C@H](NC(=O)OC(C)(C)C)c1nnc(SCC(N)=O)o1,inactive
5,COC(=O)c1c(NC(=O)c2ccccc2F)sc2c1C(C(=O)OC)CC2 (centres undefined),inactive
6,CC(C)Oc1ccc(CCc2n[nH]c(=S)n2Cc2ccccc2)cc1,15.8 µM (active)
7,Cc1cccc(C)c1NC(=O)C(Cl)C(=O)c1ccccc1 (centres undefined),22.4 µM (active)
8,CN(CC(=O)NCc1ccc(Cl)cc1)S(=O)(=O)c1cccs1,inactive
9,O=C1C=C(c2ccc(Cl)cc2)C(=O)N1Nc1ccccc1,3.98 µM (active)
10,CCOC(=O)c1c(NC(=O)c2ccc(S(=O)(=O)N(C)CC3CCCO3)cc2)sc2c1CC(C)(C)NC2(C)C (centres undefined),inactive
11,CCOC(=O)C1CCN(C(=O)C2CCCN(S(=O)(=O)c3ccc(OC)c(Cl)c3)C2)CC1 (centres undefined),inactive
12,COC(=O)c1c(NC(=O)COc2ccc(Cl)cc2Cl)sc2c1CC(C)(C)NC2(C)C,22.4 µM (active)
13,COc1cc(C(=O)N[C@@H](C)C(=O)NCc2ccco2)cc(OC)c1OC,inactive
14,CCCCn1c(SCC(=O)NCC2CCCO2)nc2ccc(N3CCOCC3)cc2c1=O (centres undefined),11.2 µM (active)
15,Cc1ccc(Nc2nc(-c3sc(NC(=O)c4ccccc4)nc3C)cs2)cc1,inactive
16,COc1ccc([N+](=O)[O-])cc1NCC(=O)c1ccc(C)cc1,inactive
17,O=C(Nc1ccccc1N1CCCC1)c1ccc2ccccc2c1,inactive
18,CC(C)c1ccc(NC(=O)[C@@H](NC(=O)N2CC(=O)Nc3ccccc32)C(C)C)cc1,inactive
19,O=C(CSCc1ccccc1)N1CCc2ccccc21,inactive
20,COC(=O)[C@]1(S(=O)(=O)c2ccccc2)C[C@@H]2ON=C(c3ccc(OC)cc3)[C@@H]2C1,inactive
21,Cc1cccc(NC(=O)c2nc(S(=O)(=O)Cc3ccccc3)ncc2Cl)c1,4.47 µM (active)
22,CC1=C(C(=O)OCC2CCCCC2)C(c2ccc(F)cc2)NC(=O)N1 (centres undefined),inactive

row,SMILES,Potency
1,CCOc1ccc(/C=N\NC(=O)c2c(C)nc3cc(C)ccn23)cc1,inactive
2,Cc1ccc(O)c(CNc2nc3ccccc3[nH]2)c1,inactive
3,COc1cc(/C=C2\SC(=S)N(Nc3ncc(C(F)(F)F)cc3Cl)C2=O)cc(OC)c1OC,inactive
4,CC(C)Oc1ccc(Cc2n[nH]c(=S)n2Cc2ccccc2)cc1Cl,inactive
5,Cc1ccn2c(=O)c(C(=O)NCCC3=CCCCC3)c(O)nc2c1,inactive
6,O=c1[nH][nH]c(=O)c2cc(N3CCCC3)ccc12,inactive
7,CCn1c(C(C)NC(=O)c2ccc(C)cc2)n[nH]c1=S (centres undefined),inactive
8,Cc1nnc(N/N=C/c2cccs2)[nH]c1=O,inactive
9,CC(C)CC(=O)NC(=S)Nc1cc(C(=O)O)ccc1Cl,inactive
10,COc1cc(NS(=O)(=O)c2ccc3ccccc3c2)c2ncccc2c1,708 nM (active) and 562 nM (active)
11,Cc1cccc(N=Nc2c(C)[nH]n(-c3ccccc3)c2=O)c1,inactive
12,COc1ccccc1C(=O)NC(CCSC)C(=O)NNC(=O)c1csc(N2CCOCC2)n1 (centres undefined),inactive
13,CC1CCN(C(=O)CCNC(=O)c2ccccc2)CC1,inactive
14,Cc1ncoc1C(=O)N1CCCC(C(=O)c2ccc3c4c(cccc24)CC3)C1 (centres undefined),inactive
15,COc1ccc(C(O)(C2CCCCC2)C(CN2CCCC2)c2ccccc2)cc1 (centres undefined),inactive
16,Cc1ccccc1NC(=O)c1ccccc1NS(=O)(=O)c1cccc2cccnc12,inactive
17,CCCn1c(C(Cc2ccccc2)NC(=O)COC)nc2ccccc21 (centres undefined),inactive
18,O=C(CSc1ccc(-c2ccc(Br)cc2)nn1)NCC1CCCO1 (centres undefined),inactive
19,CCOC(=O)CCNC(=O)N1CCCC(C(=O)c2ccccc2SC)C1 (centres undefined),inactive
20,O=C(O)C1CC=CCC1C(=O)Nc1ccccc1C(=O)N1CCN(c2ccccc2)CC1 (centres undefined),inactive
21,Cn1c(-c2ccco2)nc2cc3ccccc3cc21,11.2 µM (active)
22,CCCCc1nc2cc(C(=O)NCCc3cnn(C)c3)ccc2o1,inactive

row,SMILES,Potency
1,Clc1cccc(Cl)c1OCCOCCNCc1ccccc1,inactive
2,CC(=O)N1CCCc2cc(S(=O)(=O)N3CCCC(C(=O)N4CCN(c5cccc(Cl)c5)CC4)C3)ccc21 (centres undefined),3.98 µM (active)
3,COc1ccccc1CCNC(=O)c1c(C)nn(CC(C)C)c1Cl,inactive
4,CC1CN(C(=S)Nc2ccccc2F)CC(C)O1 (centres undefined),inactive
5,CN(C)/N=C/c1cn(-c2ccccc2)nc1-c1cccnc1,inactive
6,CC(=O)c1ccc(NC(=O)c2sc3nc4n(c(=O)c3c2C)CCCCC4)cc1,inactive
7,COC(=O)C1=CN(c2ccc(F)c(F)c2)C=C(C(=O)OC)C1c1ccc([N+](=O)[O-])cc1,inactive
8,Cc1ccc(C)c(NC(=O)c2cc(-c3cc(C)cc(C)c3O)n[nH]2)c1,inactive
9,CC(=O)c1sc(NC(=O)c2ccc(C)cc2)nc1C,inactive
10,C/C(=N\NC(=O)Cc1ccc(Cl)cc1)c1ccccn1,2.51 µM (active)
11,C=C(C(C)=O)C(O)c1cccs1 (centres undefined),inactive
12,CCCc1nc2sc3c(c2c(=O)n1NC(=O)CCCl)CCCC3,inactive
13,O=C(Nc1ccc(Cl)cn1)Nc1cccs1,14.1 µM (active)
14,O=C(N/N=C/c1c[nH]c2ccccc12)c1ccccc1O,6.31 µM (active)
15,Cc1cccc(S(=O)(=O)CC(=O)Nc2nc(-c3ccccc3)cs2)c1,inactive
16,COc1cccc(CNC(=O)C2CCCN(c3ncnc4c3nc3n4CCCCC3)C2)c1 (centres undefined),inactive
17,CN(c1ccccc1)S(=O)(=O)c1cc(C(=O)Nc2nc3ccccc3[nH]2)ccc1Cl,3.16 µM (active)
18,CCCn1nc(NC(=O)C(C)C)c2cc3cc(OC)ccc3nc21,inactive
19,O=C(NCCCN1CCOCC1)c1ccc2c(c1)N(Cc1cccc(F)c1)C(=O)c1ccccc1S2,inactive
20,CC1CCCCN1S(=O)(=O)c1ccc(C(=O)Nc2nnc(-c3cccs3)o2)cc1 (centres undefined),0.891 µM (active)
21,Cc1cccc(OCCC(=O)Nc2ccccc2C(N)=O)c1,inactive
